Data on 64 compounds can be found in ChEMBL document CHEMBL4513216, “Probing the Open Global Health Chemical Diversity Library for Multistage-Active Starting Points for Next-Generation Antimalarials” (ACS Infect Dis, 2020).

The whole screen tested about 68,000 compounds, of which about 2,700 (4%) showed an effect of 50% or more. Only a selection was taken, and strong results are over-represented in it overall.

The assay concerns Plasmodium berghei. Nature of the assay: Screen against P. berghei liver stage (PbLuc), transformed with Luciferase, at 2uM. Type of assay: functional, HepG2. To be noted: tested at 2 uM.
With `COc1cc2c(cc1CN1CCc3sccc3C1C)OCCO2` (centres undefined), the INHIBITION is 18.06%. Take `Cc1ccc(CN(Cc2ccccn2)C(=O)C2CCCCCN2C)s1` (centres undefined): the INHIBITION is -42.41%.

On to `CN(Cc1nc2ccccc2o1)C1CCCN(c2cccnn2)C1` (centres undefined), for which the INHIBITION is recorded as -16.72%. As for `Cc1cc(CN2CCCC(Cn3cncn3)C2)no1` (centres undefined), the figure is -50.13%; as for `CN(c1ccc(CNC(=O)c2ccc(O)nc2)cc1)C1CCCCC1`, 51.76%. The result for `CC(NC(=O)NCCN1CCCC1)c1nncn1C` (centres undefined) reads 21.83%; that for `CN1C(=O)C2(CCN(CC3CC3)CC2)c2ccccc21`, 1.42%; that for `CC(NC(=O)c1cc(-c2cccc(Cl)c2)no1)C(=O)N1CCCC1` (centres undefined), 24.29%. As for `Cc1ccc(CS(=O)(=O)CC(=O)NCc2ccccc2F)cc1`, the figure is 26.74%.

Consider `CC(C)NC(=O)N1CCCCCC1C1CCN(c2ncccn2)CC1` (centres undefined), for which the INHIBITION is 36.28%. The result for `COc1cc2c(cc1CN1CCc3sccc3C1C)OCO2` (centres undefined) reads 59.65%. In the case of `CCc1ccc(C(=O)NC2CCN(c3cnn(C)c3)C2=O)o1` (centres undefined), the INHIBITION is on record as 26.65%. Consider `O=C(CCC1CCCC1)NCCn1nc(C2CCNC2)c2cccnc21` (centres undefined), for which the INHIBITION is given as 34.24%. As for `Cc1ccc(CN2C[C@H]3C[C@H](C(=O)NCC4CC4)N(C)[C@H]3C2)o1`, the figure is -13.53%; as for `CCc1c(C(=O)N2CCC3(CCCN(CCO)C3=O)C2)csc1C` (centres undefined), 40.64%. In the case of `CCN(CC)C(=O)c1ccc(COc2ccccc2C#N)o1`, the INHIBITION came out at 9.54%. The result for `CCN1CCOC(CNCc2ccc(C)s2)C1` (centres undefined) reads -19.02%; that for `Cn1c(-c2cc3n(n2)CCCN(CC(=O)O)C3)nc2ccccc21`, -15.71%.

As to `CC(C)c1nnc2sc(CC3CN(Cc4ccccc4)CCO3)nn12` (centres undefined), the INHIBITION is 23.33%. With `CC(C)c1[nH]c2ncccc2c1CN1CCC(O)CC1`, the INHIBITION was 14.73%. As for `CC1CCN(S(=O)(=O)N2Cc3ccccc3C[C@H]2C(N)=O)CC1`, the INHIBITION is 21.37%. As for `Cc1cc(C(=O)N2CCN(c3ccncc3Cl)CC2)n(C)n1`, the figure is 64.35%; as for `O=C(c1ccncc1F)N1CC2CC1(C(=O)N1CCCC1)C2`, 33.14%. As for `Cc1cc(C(=O)N2CCN(S(C)(=O)=O)[C@@H](C)C2)c(F)cc1F`, the figure is 1.27%. The result for `CC(NC(=O)Cc1cccs1)(C(N)=O)c1cccc(Cl)c1` (centres undefined) reads -18.59%.

Turning to `COc1ccc(C(C)NCCc2ccc(NC(C)=O)cc2)c(OC)c1` (centres undefined), the INHIBITION was 26.99%. The result for `COC(=O)c1cnc2c(c(C)nn2C)c1OC` reads -8.44%.

Turning to `CN(Cc1cccc2ncccc12)C(=O)CCC(F)(F)F`, the INHIBITION amounted to -22.2%. As for `O=C(c1ccnc(-n2ccnc2)c1)N1CCCC(n2cccn2)C1` (centres undefined), the figure is -58.05%; as for `CC(=O)Nc1ccc2c(c1)CN(C(=O)c1ccco1)CC2`, 33.08%; as for `CN(CC(=O)N1CCC(COc2ccccc2)CC1)c1cnccn1`, 52.47%. The result for `Cn1cc(-c2cnc(N3CCOCC3)nc2)cc1C(=O)NCCC#N` reads -0.45%. The result for `Cc1sc(-c2ccco2)nc1C(=O)N(CC1CCOC1)C1CC1` (centres undefined) reads -33.43%; that for `Cc1noc(Cl)c1CCC(=O)N1CCN(CC(C)(C)O)CC1`, 21.89%; that for `COc1ccc(CCNCc2c(C)nn(C)c2N(C)C)cc1OC`, 7.74%. In the case of `O=C(c1ccnnc1)N1CCC2(CC1)CN(c1ccccn1)CCO2`, the INHIBITION is -0.91%.

As to `CCCc1cc(N(CCOC)CC(F)F)n2ncnc2n1`, the INHIBITION came out at 55.18%. The result for `COCCn1cc2c(n1)C(CNC(=O)c1cc(C)[nH]c1C)OCC2` (centres undefined) reads 60.14%; that for `CC(c1ccco1)N(C(=O)COc1ccc(C#N)cc1)C1CC1` (centres undefined), 41.03%; that for `O=C(c1ccco1)N1CCOCC2(CCN(C3CCOCC3)C2)C1` (centres undefined), -68.56%. The result for `Cc1nc(C)n(CC(C)C(=O)N2CCC(NS(C)(=O)=O)CC2)n1` (centres undefined) reads 5.85%. In the case of `O=C(NC1CCN(c2ccccc2Br)C1)c1c[nH]nn1` (centres undefined), the INHIBITION is listed as 53.81%.

With `COc1ccc(CC(=O)N2CCN(Cc3ccco3)C[C@@H]2C)cc1`, the INHIBITION is recorded as 19.69%. For the compound `Cc1ccc2c(c1)C(=O)NCC1(CCN(C(=O)c3cnccn3)CC1)O2`, the INHIBITION is reported as 64.07%. Regarding `COCC1CN(CC2CC2)Cc2nn(C)cc21` (centres undefined), the INHIBITION is 30.38%. For the compound `COC(=O)c1ccc(C2CC(=O)Nc3c2cnn3C)cc1` (centres undefined), the INHIBITION is listed as 13.95%. Take `Cc1cc(C)nc(N2CCC(CNC(=O)c3ccccn3)CC2)n1`: the INHIBITION came to 27.39%. The result for `Cc1noc([C@H]2COC[C@H]3CN(C(=O)Cc4ccccc4F)C[C@H]32)n1` reads 15.89%. With `CC1=N[C@@]2(CC[C@@H]3CN(CC(=O)N(C)C)C[C@@H]32)C(=O)N1CC1CC1`, the INHIBITION is -25.29%. As for `COc1cc(-c2n[nH]c(CC#N)n2)cc(OC)c1OC`, the figure is 16.72%. The result for `CC(=O)N1CCN(C(=O)c2[nH]nnc2Nc2ccccc2F)CC1` reads -66.39%; that for `O=C(N[C@@H]1CN(Cc2ccco2)[C@@H]2CCCO[C@@H]21)c1cscn1`, -2.81%. As for `Cc1ccc([C@]2(O)CC[C@H]3CN(Cc4cc(C)c(O)c(C)c4)C[C@H]32)nc1`, the figure is 13.65%; as for `CNC(=O)CNC1CC2(CCN(c3ncccn3)CC2)c2ccccc21` (centres undefined), 70.75%.

For `COCCN1CCCC2(CCN(c3nccc4ccccc34)C2)C1=O` (centres undefined), the INHIBITION was determined as 50.61%. `O=S1(=O)NC(C2CCN(Cc3ccccn3)CC2)Nc2ccccc21` (centres undefined): the INHIBITION is 30.31%. The result for `NS(=O)(=O)c1ccc(NCc2ccco2)c2ncccc12` reads 7.3%; that for `COC(=O)C(C)(C)NC(=O)c1cnc(Cc2ccc(F)cc2)s1`, -32.82%; that for `CN1CC(=O)N(c2cccc(F)c2)CC12CCN(CCO)C2` (centres undefined), -15.88%. `O=C(NCC(=O)N1CCCCC1)c1sccc1C1CC1`: the INHIBITION came to 54.62%. As for `CCCC(=O)Nc1ccc2c(c1)C1(CCOCC1)CN2CCOC`, the figure is 39.44%. The result for `CCOCC(=O)NCCC(O)c1ccoc1` (centres undefined) reads 1.3%; that for `CCN1CCCC1CNC(=O)c1cc(COc2cccc(F)c2)[nH]n1` (centres undefined), 21.67%; that for `COCCS(=O)(=O)Nc1ccc(-n2cncn2)c(F)c1`, 3.33%.
